The supplement of paper PMC8728848
This excerpt belongs to a sample that is enriched for the strongest signals.

What was measured:
Experiment in all cases: glycan array binding signal (z-score within array); higher = stronger binding
Conditions in all cases: glycan notation: IUPAC condensed, linker removed
Gal3S(b1-3)GalNAc = molecular target: Gal3S(b1-3)GalNAc
Outline: (§1)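 From the Consortium for Functional Glycomics database, 3228 arrays were curated, keeping only those whose protein sequence was available. Binding is given as a within-array Z-score averaged across arrays sharing a protein sequence and across linkers. Negative Z-scores can be read as non-binding.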

Gal3S(b1-4)GlcNAc6S = molecular target: Gal3S(b1-4)GlcNAc6S
Outline: as §1

Gal6S(b1-4)Glc = molecular target: Gal6S(b1-4)Glc
Outline: as §1

[1] = molecular target: GalNAc(a1-3)GalNAc(b1-3)Gal(a1-4)Gal(b1-4)GlcNAc
Outline: as §1

[2] = molecular target: GlcA3S(b1-3)Gal(b1-4)GlcNAc(b1-2)Man
Outline: as §1

[3] = molecular target: GlcA3S(b1-3)Gal(b1-4)GlcNAc(b1-3)Gal(b1-4)Glc
Outline: as §1

[4] = molecular target: GlcNAc(a1-4)Gal(b1-4)GalNAc
Outline: as §1

[5] = molecular target: GlcNAc(b1-2)Man(a1-3)[GlcNAc(b1-4)][GlcNAc(b1-2)Man(a1-6)]Man(b1-4)GlcNAc(b1-4)GlcNAc
Outline: as §1

[6] = molecular target: GlcNAc(b1-2)Man(a1-3)[GlcNAc(b1-4)][GlcNAc(b1-2)Man(a1-6)]Man(b1-4)GlcNAc(b1-4)[Fuc(a1-6)]GlcNAc
Outline: as §1

[7] = molecular target: GlcNAc(b1-2)[GlcNAc(b1-4)]Man(a1-3)[GlcNAc(b1-4)][GlcNAc(b1-2)Man(a1-6)]Man(b1-4)GlcNAc(b1-4)GlcNAc
Outline: as §1

[8] = molecular target: GlcNAc(b1-3)Gal(b1-4)GlcNAc(b1-6)[Gal(b1-3)]GalNAc
Outline: as §1

[9] = molecular target: Man(a1-3)[Man(a1-6)]Man(a1-6)[Man(a1-3)]Man(b1-4)GlcNAc(b1-4)GlcNAc
Outline: as §1

Neu5Ac(a2-3)Gal = molecular target: Neu5Ac(a2-3)Gal
Outline: as §1

[10] = molecular target: Neu5Ac(a2-3)Gal(b1-3)GalNAc(b1-3)Gal(a1-4)Gal(b1-4)Glc
Outline: as §1

[11] = molecular target: Neu5Ac(a2-3)Gal(b1-4)GlcNAc(b1-2)Man(a1-3)[GlcNAc(b1-2)Man(b1-4)GlcNAc(b1-2)Man(a1-6)]Man(b1-4)GlcNAc(b1-4)GlcNAc
Outline: as §1

[12] = molecular target: Neu5Ac(a2-3)Gal(b1-4)GlcNAc(b1-2)Man(a1-3)[Neu5Ac(a2-3)Gal(b1-4)GlcNAc(b1-2)Man(a1-6)]Man(b1-4)GlcNAc(b1-4)[Fuc(a1-6)]GlcNAc
Outline: as §1

[13] = molecular target: Neu5Ac(a2-3)Gal(b1-4)GlcNAc(b1-2)[Neu5Ac(a2-3)Gal(b1-4)GlcNAc(b1-4)]Man(a1-3)[GlcNAc(b1-4)][Neu5Ac(a2-3)Gal(b1-4)GlcNAc(b1-2)[Neu5Ac(a2-3)Gal(b1-4)GlcNAc(b1-6)]Man(a1-6)]Man(b1-4)GlcNAc(b1-4)GlcNAc
Outline: as §1

[14] = molecular target: Neu5Ac(a2-3)Gal(b1-4)GlcNAc(b1-2)[Neu5Ac(a2-3)Gal(b1-4)GlcNAc(b1-4)]Man(a1-3)[GlcNAc(b1-4)][Neu5Ac(a2-3)Gal(b1-4)GlcNAc(b1-4)Man(a1-6)]Man(b1-4)GlcNAc(b1-4)GlcNAc
Outline: as §1

[15] = molecular target: Neu5Ac(a2-3)Gal(b1-4)GlcNAc(b1-3)Gal(b1-4)GlcNAc(b1-3)Gal(b1-4)GlcNAc(b1-2)Man(a1-3)[Neu5Ac(a2-3)Gal(b1-4)GlcNAc(b1-3)Gal(b1-4)GlcNAc(b1-3)Gal(b1-4)GlcNAc(b1-2)Man(a1-6)]GalNAc
Outline: as §1

[16] = molecular target: Neu5Ac(a2-3)Gal(b1-4)GlcNAc(b1-3)Gal(b1-4)GlcNAc(b1-3)GalNAc
Outline: as §1

[17] = molecular target: Neu5Ac(a2-6)Gal(b1-4)GlcNAc(b1-2)Man(a1-3)[Neu5Ac(a2-6)Gal(b1-4)GlcNAc(b1-2)Man(a1-6)]Man(b1-4)GlcNAc(b1-4)GlcNAc
Outline: as §1

[18] = molecular target: Neu5Ac(a2-6)Gal(b1-4)GlcNAc(b1-2)Man(a1-3)[Neu5Ac(a2-6)Gal(b1-4)GlcNAc(b1-2)Man(a1-6)]Man(b1-4)GlcNAc(b1-4)[Fuc(a1-6)]GlcNAc
Outline: as §1

[19] = molecular target: Neu5Ac(a2-6)Gal(b1-4)GlcNAc(b1-2)Man(a1-6)[Man(a1-3)]Man(b1-4)GlcNAc(b1-4)GlcNAc
Outline: as §1

[20] = molecular target: Neu5Ac(a2-6)Gal(b1-4)GlcNAc(b1-3)Gal(b1-4)GlcNAc(b1-3)[Neu5Ac(a2-6)Gal(b1-4)GlcNAc(b1-3)Gal(b1-4)GlcNAc(b1-6)]GalNAc
Outline: as §1

Neu5Ac(a2-6)GalNAc = molecular target: Neu5Ac(a2-6)GalNAc
Outline: as §1

Neu5Ac(a2-8)Neu5Ac = molecular target: Neu5Ac(a2-8)Neu5Ac
Outline: as §1

[21] = molecular target: Neu5Ac(a2-8)Neu5Ac(a2-3)Gal(b1-3)GalNAc(b1-4)[Neu5Ac(a2-8)Neu5Ac(a2-3)]Gal(b1-4)Glc
Outline: as §1

[22] = molecular target: Neu5Ac(a2-8)Neu5Ac(a2-8)Neu5Ac(a2-8)Neu5Ac(a2-3)[GalNAc(b1-4)]Gal(b1-4)Glc
Outline: as §1

[23] = molecular target: Neu5Ac9Ac(a2-3)Gal(b1-3)GlcNAc
Outline: as §1

[24] = molecular target: Neu5Gc(a2-8)Neu5Gc(a2-3)Gal(b1-4)GlcNAc(b1-3)Gal(b1-4)GlcNAc
Outline: as §1

B1: AAL (Agrocybe aegerita), Q6WY08 (protein)
chain: MQGVNIYNISAGTSVDLAAPVTTGDIVTFFSSALNLNAGAGNPNNTTLNLFAENGAYLLHIAFRLQENVIIFNSRQPDGPWLVEQRVSDVANQFAGIDGKAMVTVFDHGDKYQVVINEKTVIQYTKQISGLTLSLSYNATEETSIFSTVVEAVTYTGLALEHHHHHH
Gal3S(b1-3)GalNAc
  glycan array binding signal (z-score): 9.4
Gal3S(b1-4)GlcNAc6S
  glycan array binding signal (z-score): 3.66
Gal6S(b1-4)Glc
  glycan array binding signal (z-score): -0.141
[1]
  glycan array binding signal (z-score): -0.137
[2]
  glycan array binding signal (z-score): 6.26
[3]
  glycan array binding signal (z-score): 10.9
[4]
  glycan array binding signal (z-score): -0.152
[5]
  glycan array binding signal (z-score): -0.151
[6]
  glycan array binding signal (z-score): -0.151
[7]
  glycan array binding signal (z-score): -0.14
[8]
  glycan array binding signal (z-score): -0.134
[9]
  glycan array binding signal (z-score): -0.118
Neu5Ac(a2-3)Gal
  glycan array binding signal (z-score): -0.138
[10]
  glycan array binding signal (z-score): 1.72
[11]
  glycan array binding signal (z-score): 5.88
[12]
  glycan array binding signal (z-score): 3.85
[13]
  glycan array binding signal (z-score): 2.98
[14]
  glycan array binding signal (z-score): 5.72
[15]
  glycan array binding signal (z-score): -0.107
[16]
  glycan array binding signal (z-score): -0.106
[17]
  glycan array binding signal (z-score): -0.134
[18]
  glycan array binding signal (z-score): -0.131
[19]
  glycan array binding signal (z-score): -0.148
[20]
  glycan array binding signal (z-score): -0.138
Neu5Ac(a2-6)GalNAc
  glycan array binding signal (z-score): -0.164
Neu5Ac(a2-8)Neu5Ac
  glycan array binding signal (z-score): -0.146
[21]
  glycan array binding signal (z-score): -0.138
[22]
  glycan array binding signal (z-score): -0.132
[23]
  glycan array binding signal (z-score): -0.156
[24]
  glycan array binding signal (z-score): 2.45
